From PubChem BioAssay AID604 (The Scripps Research Institute Molecular Screening Center, 2007) come the findings set out here.

Out of some 60,000 compounds screened, about 210 (0.35%) were called active.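 Rule for the calls: active = inhibition above the screen-wide mean inhibition plus 3 SD (cut at about 18% in these data); inactive = the rest.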 This excerpt belongs to a sample that is enriched for actives.

The target of this assay is Rho-associated protein kinase 2 (Homo sapiens) (UniProt O75116). The assay can be described thus: ROCK2 enzymatic activity blockers – biochemical, high-throughput, luminescence, primary screen (AID 604).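 Note: plate controls were DMSO wells for no effect and Y-27632 control wells after no-enzyme background subtraction for full effect.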 Particulars: purified ROCK2, Kinase-Glo ATP depletion luminescence; at 6 µM; hits give high values.
Chain of Rho-associated protein kinase 2 (Homo sapiens) (O75116 whole entry, looked up): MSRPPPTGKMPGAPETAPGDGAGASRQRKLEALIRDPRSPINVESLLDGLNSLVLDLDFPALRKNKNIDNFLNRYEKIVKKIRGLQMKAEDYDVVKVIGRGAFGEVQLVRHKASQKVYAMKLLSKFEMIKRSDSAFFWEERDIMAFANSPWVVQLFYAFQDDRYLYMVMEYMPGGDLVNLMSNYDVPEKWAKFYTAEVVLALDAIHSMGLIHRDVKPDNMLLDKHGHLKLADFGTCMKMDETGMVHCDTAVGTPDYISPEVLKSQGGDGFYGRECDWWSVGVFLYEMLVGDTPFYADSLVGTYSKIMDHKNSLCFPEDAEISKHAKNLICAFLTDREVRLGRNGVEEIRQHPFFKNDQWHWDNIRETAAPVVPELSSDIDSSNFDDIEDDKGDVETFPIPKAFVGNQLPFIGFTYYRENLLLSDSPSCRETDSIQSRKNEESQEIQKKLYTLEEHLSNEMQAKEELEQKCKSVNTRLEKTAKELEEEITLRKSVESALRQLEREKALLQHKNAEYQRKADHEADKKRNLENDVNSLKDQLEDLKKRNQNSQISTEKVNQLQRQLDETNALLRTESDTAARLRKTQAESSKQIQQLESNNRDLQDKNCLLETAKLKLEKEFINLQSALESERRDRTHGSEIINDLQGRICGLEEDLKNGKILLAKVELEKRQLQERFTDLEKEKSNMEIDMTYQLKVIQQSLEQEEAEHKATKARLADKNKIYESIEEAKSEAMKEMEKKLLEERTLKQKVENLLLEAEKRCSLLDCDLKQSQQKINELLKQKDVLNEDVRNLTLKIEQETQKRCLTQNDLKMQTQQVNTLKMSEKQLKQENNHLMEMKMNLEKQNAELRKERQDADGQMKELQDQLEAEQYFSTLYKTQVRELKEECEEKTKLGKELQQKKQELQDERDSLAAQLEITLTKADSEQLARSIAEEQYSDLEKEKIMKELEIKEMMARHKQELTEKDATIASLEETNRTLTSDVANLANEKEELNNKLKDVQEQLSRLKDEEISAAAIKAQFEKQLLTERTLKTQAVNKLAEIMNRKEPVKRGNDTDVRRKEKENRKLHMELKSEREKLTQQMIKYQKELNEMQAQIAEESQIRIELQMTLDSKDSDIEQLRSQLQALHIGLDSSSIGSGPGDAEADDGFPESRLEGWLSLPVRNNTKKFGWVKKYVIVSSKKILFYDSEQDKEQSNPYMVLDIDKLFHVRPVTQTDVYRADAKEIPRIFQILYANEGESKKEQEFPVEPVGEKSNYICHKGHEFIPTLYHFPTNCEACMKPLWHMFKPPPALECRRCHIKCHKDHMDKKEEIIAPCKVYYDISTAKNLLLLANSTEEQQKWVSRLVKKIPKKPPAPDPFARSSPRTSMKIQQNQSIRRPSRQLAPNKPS
As to `Cc1ccsc1-c1nc(CSCC(=O)NCCN2CCCC2)c(C)o1`, the inhibition is -0.8% (inactive).

Consider `O=C(Nn1cnc2ccccc2c1=O)c1ccc(F)cc1Cl`, for which the inhibition is 4.2% (inactive).

As to `CCCOc1ccc(N2CC(C(=O)Nc3ccccn3)CC2=O)cc1` (stereo unspecified), the inhibition is 2.5% (inactive).

Consider `CN1CCN(CC(O)COCc2ccc3c(c2)OCO3)CC1` (stereo unspecified), for which the inhibition was 5.7% (inactive).

In the case of `CCCC(=O)Nc1ccc(Cl)c(NC(=O)c2ccc(Br)o2)c1`, the inhibition was -0.6% (inactive).

Take `O=[n+]1c2c(n([O-])c3cc(Br)ccc31)CCC2`: the inhibition was -5% (inactive).

For `COc1ccc(CNC(=O)c2cc3c(=O)n4ccccc4nc3n(CC3CCCO3)c2=N)cc1` (stereo unspecified), the inhibition is 5.4% (inactive).

Take `CCOc1ccccc1NC(=O)CCc1ccc(C)o1`: the inhibition was 0.9% (inactive).

Turning to `O=C(C(NS(=O)(=O)c1cccc2nsnc12)c1ccccc1)N1CCN(c2ccccn2)CC1` (stereo unspecified), the inhibition is 6.9% (inactive).

As to `O=C(CSc1nnc(-c2cccnc2)n1Cc1ccco1)c1ccc(Cl)cc1`, the inhibition was 2.8% (inactive).

In the case of `CCCCCCn1c(SCC(=O)c2ccccc2)nc2c1c(=O)[nH]c(=O)n2C`, the inhibition is 6.3% (inactive).

As to `CCc1nnc(NC(=O)CCC(=O)O)s1`, the inhibition is -4.5% (inactive).

Turning to `COc1ccc(N2C(=O)C3CCCN3C2c2cccs2)cc1` (stereo unspecified), the inhibition was -2.8% (inactive).

On to `O=CN1CCN(C2CC(=O)N(c3ccc4c(c3)OCO4)C2=O)CC1` (stereo unspecified), for which the inhibition was 7% (inactive).

Take `CCCCC(=O)Nc1ccc2c(c1)OCCO2`: the inhibition is -1.9% (inactive).

As for `CCOC(=O)N1CCN(Cc2nc3c(c(=O)n(C)c(=O)n3C)n2Cc2ccccc2)CC1`, the inhibition was 2.4% (inactive).

As for `Cc1noc(COc2ccccc2OCC(O)CNC(C)(C)C)n1` (stereo unspecified), the inhibition is 1.2% (inactive).

On to `O=C1CC(N2CCN(C(c3ccccc3)c3ccccc3)CC2)C(=O)N1` (stereo unspecified), for which the inhibition was 5.5% (inactive).

As for `CCOC(=O)CSc1nnc(NC(=O)c2cccc(S(=O)(=O)N3CCCC3)c2)s1`, the inhibition was -2.8% (inactive).

For the compound `Cc1noc(C)c1C(=O)Nc1ccccn1`, the inhibition is 8.1% (inactive).

For the compound `Cc1ccc(S(=O)(=O)N2CCCC2C(=O)NCc2ccco2)cc1` (stereo unspecified), the inhibition was -1.2% (inactive).

`Cc1cc(C(=O)CC#N)c(C)n1CC(F)(F)F`: the inhibition is 3.3% (inactive).

With `O=c1c(F)cn(C2CCCO2)c(=O)n1Cc1ccccc1Cl` (stereo unspecified), the inhibition was -7.2% (inactive).

On to `CC(=O)c1ccc(NC(=O)N[C@@H](Cc2ccccc2)C(=O)O)cc1`, for which the inhibition is -0.8% (inactive).

`O=C(c1ccco1)N1CCN(C(=O)C2CC(c3ccc(F)cc3)=NO2)CC1` (stereo unspecified): the inhibition is 1.1% (inactive).

For `Cc1nn(Cc2ccc(Cl)c(Cl)c2)c(C)c1NC(=O)c1cc(C2CC2)on1`, the inhibition was -8.2% (inactive).

For the compound `CCOC(=O)CSc1nnc(-c2cccc(Br)c2)o1`, the inhibition was 2.1% (inactive).

Take `CC(C)OC(=O)C(C#N)c1nc2ccccc2nc1N1CCN(Cc2ccc3c(c2)OCO3)CC1` (stereo unspecified): the inhibition is 3.1% (inactive).

Regarding `CCOc1ccc2[nH]c(=O)c(CN(CCCO)C(C)=O)cc2c1`, the inhibition was -4.4% (inactive).

As to `COc1cccc(N2CCN(C(=O)C3CCCN(S(=O)(=O)c4cnc[nH]4)C3)CC2)c1` (stereo unspecified), the inhibition was 3.3% (inactive).

With `CC(=O)Cc1nsc(NC(=O)c2ccc(COc3ccc(C)cc3)o2)n1`, the inhibition was 2.4% (inactive).

On to `Cc1cc(C)nc(SCc2ccccc2C#N)n1`, for which the inhibition was 6% (inactive).

Turning to `CCOC(=O)CC1=CC(=O)Nc2ccccc2N1`, the inhibition is 7.2% (inactive).

`Nn1c(SCC(=O)NC(=O)NC2CCCC2)nnc1-c1ccccc1F`: the inhibition was 12.5% (inactive).

For the compound `CCc1c(C)nc(N2CCN(Cc3ccccc3)CC2)[nH]c1=O`, the inhibition was -0.6% (inactive).

In the case of `CC1CCC(NS(=O)(=O)c2ccc3c(c2)n(C)c(=O)c(=O)n3C)CC1` (stereo unspecified), the inhibition was 3.2% (inactive).

In the case of `Cc1nnc(NC2=NCCCCC2)o1`, the inhibition was -0.7% (inactive).

Turning to `CCOc1cc(S(=O)(=O)NCc2ccc3c(c2)OCO3)ccc1F`, the inhibition is 0.8% (inactive).

For `CCn1c(=N)n(CC(=O)c2cccc(OC)c2)c2ccccc21`, the inhibition was -1.1% (inactive).

As for `CNC(=O)C1CC(=O)N(Cc2ccc3c(c2)OCO3)C(=Nc2ccc(F)cc2)S1` (stereo unspecified), the inhibition is -7.4% (inactive).

Take `CN(C)Cc1c(O)ccc2occ(C(O)c3ccccc3)c12` (stereo unspecified): the inhibition is 2% (inactive).

Take `O=C(NCc1cccnc1)c1ccc(CS(=O)(=O)c2ccc(Br)cc2)o1`: the inhibition was 1.6% (inactive).

For `c1ccc2c(NCC3CCCO3)nc(-c3ccncc3)nc2c1` (stereo unspecified), the inhibition is 5.5% (inactive).

With `O=c1[nH]c(=O)n(Cc2ccco2)c2c1C(C(F)(F)F)(C(F)(F)F)N=C(c1ccco1)N2`, the inhibition was 5% (inactive).

For the compound `CCCOC(=O)Cc1c(O)c2ccccc2[nH]c1=O`, the inhibition is 1.5% (inactive).

In the case of `NC(=O)Cn1c(=O)oc2ccccc21`, the inhibition was -2% (inactive).

As for `CCCc1nc(SCC(=O)Nc2ccccc2OC)c2c(=O)n(C)c(=O)n(C)c2n1`, the inhibition was 1.6% (inactive).

`CCOC(=O)C1=C(C)NC(C)=C(C(=O)OCC)C1c1ccccn1`: the inhibition is -6.7% (inactive).

Consider `CC1=C(C(=O)OCc2ccccc2)C(c2ccco2)n2ncnc2N1` (stereo unspecified), for which the inhibition was -9.2% (inactive).

Turning to `O=c1c(-c2ccc3c(c2)OCCO3)c(C(F)(F)F)oc2cc(O)cc(O)c12`, the inhibition was -3.1% (inactive).

Take `Cc1cccc2cc(CN(Cc3nnnn3Cc3ccccc3)C3CCCC3)c(=O)[nH]c12`: the inhibition is -0.6% (inactive).

Regarding `O=C(NCc1ccco1)c1cnn2c(C(F)(F)F)cc(-c3ccco3)nc12`, the inhibition is 12.9% (inactive).

On to `CC(=O)N1CSCC1C(=O)O` (stereo unspecified), for which the inhibition was 2.3% (inactive).

For the compound `O=C(CC1Nc2ccccc2NC1=O)Nc1ccccc1` (stereo unspecified), the inhibition is 3% (inactive).

With `Cc1ccc(N2CCN(S(=O)(=O)N(C)C)CC2)cc1Cl`, the inhibition was 8.1% (inactive).

Consider `O=C(Nc1ccccc1F)c1cc(S(=O)(=O)N2CCCCC2)cs1`, for which the inhibition was 9.5% (inactive).

As for `O=C(CC1Oc2ccccc2NC1=O)NCCCN1CCN(Cc2ccccc2)CC1` (stereo unspecified), the inhibition was 0.1% (inactive).

As for `COc1cccc(N(CC(=O)Nc2cccc(F)c2)S(C)(=O)=O)c1`, the inhibition is -1.3% (inactive).

As for `O=C1CC(c2ccccc2)CC(O)=C1C=NCCN1CCOCC1` (stereo unspecified), the inhibition was 3.3% (inactive).

For the compound `CCn1c(SCC(=O)Nc2cc(C)c(Cl)cc2OC)nnc1-c1ccco1`, the inhibition is 3.2% (inactive).

Consider `CS(=O)(=O)N(Cc1nc2sc3c(c2c(=O)[nH]1)CCCC3)C1CCCCC1`, for which the inhibition is -12.6% (inactive).

For `O=C(C1=C(O)C(=O)N(c2ncccn2)C1c1cccs1)c1ccco1` (stereo unspecified), the inhibition was -11.1% (inactive).

For the compound `Cc1noc(C)c1COC(=O)Cn1c(C)nc2ccccc21`, the inhibition was 5.1% (inactive).

As to `COc1ccc(N=Cc2c(O)[nH]c3ccccc23)cc1OC`, the inhibition is 36.8% (active).

Turning to `COc1cccc(N(CC(=O)NC2CCCC2)C(=O)Cn2nnc(-c3ccc(C)cc3)n2)c1`, the inhibition was -2% (inactive).

Consider `O=C(NCc1ccco1)C1CCCN(S(=O)(=O)c2cnc[nH]2)C1` (stereo unspecified), for which the inhibition is 3.2% (inactive).

As for `Cc1cccc(NC(=O)CSc2nnc(CCCCCNC(=O)OC(C)(C)C)o2)c1C`, the inhibition was 3.8% (inactive).

For the compound `Cc1ccccc1CSCC(=O)NC(=O)NC(C)(C)C`, the inhibition is 4.6% (inactive).

In the case of `CC(C)Cc1ccc(S(=O)(=O)N2CCN(C(=O)c3ccco3)CC2)cc1`, the inhibition is 8% (inactive).

Regarding `COc1ccc(OC)c(N=Cc2c(O)[nH]c3ccccc23)c1`, the inhibition was 12.3% (inactive).

Consider `Cc1cc(NC(=O)CSCc2nc(-c3cccc(Cl)c3)oc2C)no1`, for which the inhibition was 3.5% (inactive).

For the compound `COC(=O)c1cc(OC)c(OC)cc1NC(=O)C1CCCO1` (stereo unspecified), the inhibition was 5.6% (inactive).

Consider `Cc1noc(C)c1S(=O)(=O)N1CCCC(C(=O)Nc2nccs2)C1` (stereo unspecified), for which the inhibition is 3.5% (inactive).

Take `COc1ccccc1NC1=NC2(CCCC2)N=C(N)N1`: the inhibition was -2% (inactive).

As to `O=C(c1ccco1)N1CCN(C(=O)c2ccc(COc3ccc(F)cc3)o2)CC1`, the inhibition is -1.9% (inactive).

Regarding `Cc1cc(N=CC2=C(O)CCCC2=O)no1`, the inhibition was 4.3% (inactive).

Regarding `CC(C)=C(NC(=O)c1ccco1)C(=O)NCCc1nc2ccccc2[nH]1`, the inhibition is 1.2% (inactive).

On to `Cc1nonc1OCCn1nnnc1N`, for which the inhibition is 4% (inactive).

In the case of `CCC(C)(NC(=O)c1ccccn1)C(=O)NC1CCCCC1` (stereo unspecified), the inhibition was -0.8% (inactive).

`CCSc1ncnc2c(C#N)c3n(c12)CCCCC3`: the inhibition is 3% (inactive).

Turning to `CC(=C1C(=O)c2ccccc2C1=O)N1CCN(c2ccccn2)CC1`, the inhibition was 7.8% (inactive).

In the case of `Cc1cccc(Cn2c(N3CCN(c4ccccc4)CC3)nc3c2c(=O)n(C)c(=O)n3C)c1`, the inhibition is 5.3% (inactive).

For the compound `Cc1c(NC(=O)C(C)OC(=O)c2cc3c4ccccc4n(C)c3s2)c(=O)n(-c2ccccc2)n1C` (stereo unspecified), the inhibition is 5.5% (inactive).

`Cc1c(C(=O)N2CC(C)OC(C)C2)sc2nc(-c3ccccc3)cn12` (stereo unspecified): the inhibition was 8.6% (inactive).

On to `CCOCCCNC(=O)c1c[nH]c2cc(C)ccc2c1=O`, for which the inhibition is -0.3% (inactive).

On to `CCCCCCn1c(CN2CCCCC2)nc2c1c(=O)n(C)c(=O)n2C`, for which the inhibition is -1.3% (inactive).

On to `Fc1cnc(N2CCOCC2)nc1NCc1ccccc1`, for which the inhibition was -0.4% (inactive).

Take `CC(=O)Nc1nonc1-c1nc2ccccc2n1Cc1ccccn1`: the inhibition was 2.3% (inactive).

Take `O=S(=O)(Nc1ccccn1)c1ccc(Oc2ccccc2)cc1`: the inhibition is -6.5% (inactive).

Regarding `COc1ccc(OC)c(NC(=O)CN2CCN(C(=O)c3ccco3)CC2)c1`, the inhibition is 0.1% (inactive).

Take `CCN(CC(=O)NCc1cccs1)c1nnnn1-c1ccccc1`: the inhibition is -4.6% (inactive).

For `O=C(Nc1nc(-c2ccncc2)cs1)C1COc2ccccc2O1` (stereo unspecified), the inhibition was 114% (active).

As to `CCC(Sc1nncn1C)C(=O)Nc1nnc(-c2ccc(Cl)cc2)s1` (stereo unspecified), the inhibition is 3.6% (inactive).

Consider `CN1C(=O)CC(N2CCN(c3ccccn3)CC2)C1=O` (stereo unspecified), for which the inhibition is 0.7% (inactive).

Turning to `CCOC(=O)NC(C(F)(F)F)(C(F)(F)F)P(=O)(c1ccccc1)c1ccccc1`, the inhibition was 3.9% (inactive).

As for `O=C(Nc1nc(-c2ccc3c(c2)OCO3)cs1)c1ccncc1`, the inhibition is -1.2% (inactive).

Regarding `O=C(c1ccc(S(=O)(=O)N2CCOCC2)cc1)N1CCN(c2ccccc2)CC1`, the inhibition was 2.3% (inactive).

Consider `C=CCn1cnc2scc(-c3ccccc3)c2c1=O`, for which the inhibition was 1.2% (inactive).

Turning to `COc1ccc2[nH]c3ccc(OC)cc3c2c1`, the inhibition is 5.6% (inactive).

Consider `O=C1C=C(NCCNc2c(F)c(F)c(CO)c(F)c2F)CCC1`, for which the inhibition is 1.5% (inactive).

Regarding `Cn1c(=O)c2c(n(Cc3ccccc3)c1=O)NC(=O)C2CC(=O)N1CCc2ccccc2C1` (stereo unspecified), the inhibition is 6.4% (inactive).
